About 83,000 compounds went through this panel and 20% of them were active in at least one assay; those are over-represented in the sample as a whole.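 96-well plates, one dose, 48 hours. Percent growth reported; active if below 10.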 Unmarked numbers belong to inactive results. Calls of active or inactive are those of the source.

For the experiment, the system named is U251 CNS. Nature of the experiment: NCI-60 one-dose screen, 48 h (100 = growth as untreated, 0 = no growth, -100 = all killed). As to conditions: 10 µM unless noted. Here is the method:
Growth inhibition of the U251 human tumor cell line is measured as a screen for anti-cancer activity. Cells are grown in 96 well plates and exposed to the test compound for 48 hours. Compounds are tested at a single concentration, which is 10^-5 M for most compounds. The reported endpoint is percent growth (GI% or GIPRCNT), where numbers from 0 - 100% represent growth inhibition, and numbers from -100% - 0 represent cell death. For example, a value of 40 represents 60% growth inhibition. A value of 0 means no net growth occurred over the course of the experiment. A value of -40 indicates 40% of cells at the beginning of the experiment died by the end of the experiment. A value of -100 means all cells are dead at the end of the experiment.
NCI-60 Human Tumor Cell Lines Screen was performed using the standard one-dose NCI protocol, which is described in more detail at https://dtp.cancer.gov/discovery_development/nci-60/default.htm.
Compounds with GIPRCNT values below 10 were considered active. Activity score was based on GIPRCNT using the following formula: […]
Score is 0 for GIPRCNT values of 100 or above, 50 for GIPRCNT values of 0, and 100 for GIPRCNT values of -100.
Turning to `CSC1=N/C(=C\c2cccc(OCc3ccc(Cl)cc3)c2)C(=O)N1`, the growth was 84.5%.

As for `COc1cc(-c2nn(C(=O)NCCN3CCN(C)CC3)cc2-c2ccncc2)ccc1Cl`, the growth was 80.9%.

Take `Nc1ccc(C2=NNC(=O)Cc3cc4c(cc32)OCCO4)cc1Cl`: the growth was 39.1%.

With `C[C@@H]1N=C(c2ccc3ccccc3c2)Nc2nc3ccccn3c2C1=O`, the growth is 32.5%.

For the compound `COc1ccc(-c2cc(-c3ccc(OC)cc3)c3sc(=O)[nH]c3n2)cc1`, the growth is 72.6%.

With `Cn1cnc([N+](=O)[O-])c1S(=O)(=O)Oc1cccc2ccccc12`, the growth was 57.6%.

Turning to `c1coc(CNc2c3ccccc3nc3ccccc23)c1`, the growth is 65.1%.

Regarding `Clc1nnc2c3ccccc3ccn12`, the growth is 102%.

In the case of `CCOC(=O)C(CCCCC(NC(C)=O)(C(=O)OCC)C(=O)OCC)(NC(C)=O)C(=O)OCC`, the growth is 104%.

With `COc1ccc(N=C2CSc3nnc(-c4cc(F)c(Cl)cc4Cl)n3N2)cc1`, the growth was -52.2% (active).

In the case of `COc1ccc2c(c1)sc1nc(-c3ccccc3)c(-c3cccc4ccccc34)n12`, the growth is 21.3%.

In the case of `CCOC(=O)CCN(CCC(=O)OCC)c1ccccc1`, the growth was 92.5%.

For `Cc1cc(O)c2cc3c(O)c(O)ccc3cc2c1`, the growth is 108%.

As to `CN(C)c1nc(-c2ccco2)n2nc(-c3ccc(Cl)cc3)cc2n1`, the growth is 59.5%.

For the compound `CS(=O)(=O)c1ccc(Cl)c([N+](=O)[O-])c1`, the growth is 109%.

`CS(=O)(=O)c1ccc(C(=O)N/N=C/c2ccccc2O)cc1`: the growth is 27.8%.

In the case of `CC(C)(C)c1nn(-c2ccccc2)c2c1C(=O)CSC(c1ccccc1Cl)N2` (stereo not given), the growth is 33.2%.

For `Cc1ccc(NC(=O)c2cc(NCc3cc(O)ccc3O)ccc2O)cc1`, the growth is 95.4%.

For the compound `CS(=O)(=O)c1ccc(C(=O)N/N=C/c2cccc3ccccc23)cc1`, the growth was 76.3%.

As to `O=C(/C=C/c1cn(-c2ccccc2)nc1-c1ccccc1)OCc1cn(-c2cccc([N+](=O)[O-])c2)nn1`, the growth was 78.3%.

With `COc1ccc(-c2nc3ccccc3n3cccc23)cc1`, the growth was 100%.

Regarding `COc1ccc2c(c1)C1=NN(C(=O)CO)[C@H](c3ccc(OC(F)(F)F)cc3)[C@@H]1CC2`, the growth was 87.3%.

As to `COc1ccc(NC(=O)Cn2c(=O)sc3c(-c4ccc(Cl)cc4)cc(-c4ccc(Cl)cc4)nc32)cc1`, the growth is 103%.

As to `c1ccc2c(N=NSc3ncnc4nc[nH]c34)c3ccccc3nc2c1`, the growth was 8.63% (active).

Turning to `CCN(CC)CCCC(C)Nc1ccnc2ccc(Oc3ccccc3)cc12` (stereo not given), the growth was 63.5%.

Regarding `c1cc2c(cc1-c1cnc3nonc3n1)OCO2`, the growth was 94.2%.

In the case of `Cn1c(=O)c2c(nc(N/N=C/c3ccccc3Cl)n2C)n(C)c1=O`, the growth was 101%.

As to `O=[N+]([O-])c1ccc(N/N=C/c2ccccc2O)nc1`, the growth is 28.5%.

Regarding `CN(C)c1ccc(/C=C\c2cccc[n+]2C)cc1`, the growth is 33%.

On to `Cc1ccc2c(C)c3c(ccc4ccccc43)c[n+]2c1`, for which the growth is 24.5%.

With `COC(=O)CSc1ccc(Cl)cc1`, the growth is 103%.

Regarding `CCCCCCCC/C=C\CCCCCCCC(=O)OCCCCCC`, the growth is 97.1%.

`Cc1nn(-c2cccc(Cl)c2)c(C)c1N=Nc1ccc(Br)cc1`: the growth is 92.5%.

Consider `O=C(CSc1nc2c(n1Nc1ccccc1)-c1ccccc1SC2)Nc1nccs1`, for which the growth is 93.8%.

`CCC1N=C(N)N=C(N)N1c1ccc(Cl)cc1` (stereo not given): the growth was 58.8%.

Consider `c1ccc(CCn2cccc2)nc1`, for which the growth was 103%.

For `COc1cc2c(c(OC)c1O)C(=O)C(OC)C(c1ccc(O)c(O)c1)O2` (stereo not given), the growth was 15.4%.

Turning to `CCCCc1nc(Cl)c(C2CC(c3ccc(S(N)(=O)=O)cc3)=NN2c2cc(Cl)cc(Cl)c2)[nH]1` (stereo not given), the growth was 23.5%.

With `CCNC(=O)c1ccc2c(c1)nc(-c1ccc(Cl)cc1)n2-c1cc(C(C)(C)C)[nH]n1`, the growth is 46.5%.

Turning to `CCn1c(Cc2ccccc2Nc2c(Cl)cccc2Cl)nnc1SCC(=O)Nc1cccc(OC)c1`, the growth is 86.1%.

Source of the values: PubChem BioAssay (NCI).
